# Assay results: the supplement of paper PMC10037445
# In all, about 2,900 compounds were measured (“NF-kB SEAP reporter activity, fold change vs agonist alone”: median about 0.99, highest 2% from about 2.6 on). The entries come from a sample that favours the highest values as a whole.
# Assays:
# RAW-Dual [1] = assay: NF-kB SEAP reporter activity, fold change vs agonist alone; cytotoxicity flag (confluency mask): not cytotoxic; higher = enhanced NF-kB activity
# In short: (§1)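 Cytotoxic wells were those whose IncuCyte confluency was below 70% of agonist controls in both mask sets. The cells were RAW-Dual macrophages at 50,000 cells/well in DMEM on 384-well plates, dosed with 50 nL of library stock by pin tool, stimulated with a PRR agonist 1 h later, and kept at 37 °C, 5% CO2 for 20 hours. IRF and NF-κB reporter activity, as fold change over agonist-alone wells, came from supernatant read by QuantiLuc luminescence and QuantiBlue absorbance, respectively.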
# RAW-Dual [2] = assay: NF-kB SEAP reporter activity, fold change vs agonist alone; higher = enhanced NF-kB activity; details: library stock concentration (final ~1000-fold dilution): 10 mM
# In short: as §1
# RAW-Dual [3] = assay: NF-kB SEAP reporter activity, fold change vs agonist alone; cytotoxicity flag (confluency mask): cytotoxic (confluency <70% of control); higher = enhanced NF-kB activity
# In short: as §1
# [4] = agonist: ODN 1826 (TLR9) 0.5 ug/mL
# [5] = agonist: Pam2CSK4 (TLR2/6) 0.1 ug/mL
# [6] = agonist: Pam3CSK4 (TLR2/1) 0.1 ug/mL
# [7] = cytotoxicity flag (confluency mask): not cytotoxic, agonist: Imiquimod (TLR7) […]
# [8] = cytotoxicity flag (confluency mask): not cytotoxic, agonist: MPLA (TLR4) […]
# [9] = cytotoxicity flag (confluency mask): cytotoxic (confluency <70% of control), agonist: MPLA (TLR4) […]
# [10] = cytotoxicity flag (confluency mask): cytotoxic (confluency <70% of control), agonist: Imiquimod (TLR7) […]
structure (smiles),measurement,setting,value
CC(C)NCC(O)COc1ccc(COCCOC(C)C)cc1.O=C(O)/C=C/C(=O)O (centres undefined) (library stock concentration (final ~1000-fold dilution): 10 mM),NF-kB SEAP reporter activity,RAW-Dual [1]; agonist: LPS (TLR4) 0.1 ug/mL,1.05
same,NF-kB SEAP reporter activity,RAW-Dual [1]; [4],0.873
same,NF-kB SEAP reporter activity,RAW-Dual [1]; [5],0.984
same,NF-kB SEAP reporter activity,RAW-Dual [1]; [6],1.03
CC(C)NCC(O)COc1ccc(COCCOC(C)C)cc1.O=C(O)/C=C/C(=O)O (centres undefined),NF-kB SEAP reporter activity,RAW-Dual [2]; [7],0.869
same,NF-kB SEAP reporter activity,RAW-Dual [2]; [8],1.02
Cc1ccc(-c2c(-c3nn(C)c4ncnc(N5CCC(N6CCCCC6)C5)c34)cnn2C)cc1 (centres undefined),NF-kB SEAP reporter activity,RAW-Dual [2]; [7],0.947
same,NF-kB SEAP reporter activity,RAW-Dual [2]; [8],1.09
Cc1ccc(-c2c(-c3nn(C)c4ncnc(N5CCC(N6CCCCC6)C5)c34)cnn2C)cc1 (centres undefined) (library stock concentration (final ~1000-fold dilution): 10 mM),NF-kB SEAP reporter activity,RAW-Dual [1]; agonist: LPS (TLR4) 0.1 ug/mL,1.57
same,NF-kB SEAP reporter activity,RAW-Dual [1]; [4],0.856
same,NF-kB SEAP reporter activity,RAW-Dual [1]; [5],1.21
same,NF-kB SEAP reporter activity,RAW-Dual [1]; [6],1.16
Cc1nc(Nc2ncc(C(=O)Nc3c(C)cccc3Cl)s2)cc(N2CCN(CCO)CC2)n1.O,NF-kB SEAP reporter activity,RAW-Dual [2]; [7],0.326
same,NF-kB SEAP reporter activity,RAW-Dual [2]; [8],0.715
Cc1nc(Nc2ncc(C(=O)Nc3c(C)cccc3Cl)s2)cc(N2CCN(CCO)CC2)n1.O (library stock concentration (final ~1000-fold dilution): 10 mM),NF-kB SEAP reporter activity,RAW-Dual [1]; agonist: LPS (TLR4) 0.1 ug/mL,1.33
same,NF-kB SEAP reporter activity,RAW-Dual [1]; [4],0.661
same,NF-kB SEAP reporter activity,RAW-Dual [1]; [5],0.283
same,NF-kB SEAP reporter activity,RAW-Dual [1]; [6],0.215
CC1OC(OC2CCC3(C)C(CCC4(C)C3C=CC35OCC6(CCC(C)(C)CC63)C(O)CC45C)C2(C)CO)C(O)C(OC2OC(CO)C(O)C(O)C2O)C1O (centres undefined),NF-kB SEAP reporter activity,RAW-Dual [2]; [9],0.319
CC1OC(OC2CCC3(C)C(CCC4(C)C3C=CC35OCC6(CCC(C)(C)CC63)C(O)CC45C)C2(C)CO)C(O)C(OC2OC(CO)C(O)C(O)C2O)C1O (centres undefined) (library stock concentration (final ~1000-fold dilution): 10 mM),NF-kB SEAP reporter activity,RAW-Dual [3]; agonist: LPS (TLR4) 0.1 ug/mL,0.221
same,NF-kB SEAP reporter activity,RAW-Dual [3]; [4],0.257
same,NF-kB SEAP reporter activity,RAW-Dual [3]; [5],0.0991
same,NF-kB SEAP reporter activity,RAW-Dual [3]; [6],0.143
NC(=O)c1ccccn1 (library stock concentration (final ~1000-fold dilution): 10 mM),NF-kB SEAP reporter activity,RAW-Dual [1]; agonist: LPS (TLR4) 0.1 ug/mL,1.07
same,NF-kB SEAP reporter activity,RAW-Dual [1]; [4],0.942
same,NF-kB SEAP reporter activity,RAW-Dual [1]; [5],1.06
same,NF-kB SEAP reporter activity,RAW-Dual [1]; [6],0.836
Clc1ccc(N/N=C(\c2ccccc2)c2ccccn2)nc1,NF-kB SEAP reporter activity,RAW-Dual [2]; [7],1.5
same,NF-kB SEAP reporter activity,RAW-Dual [2]; [8],2.77
Clc1ccc(N/N=C(\c2ccccc2)c2ccccn2)nc1 (library stock concentration (final ~1000-fold dilution): 10 mM),NF-kB SEAP reporter activity,RAW-Dual [1]; agonist: LPS (TLR4) 0.1 ug/mL,4.59
same,NF-kB SEAP reporter activity,RAW-Dual [1]; [4],1.18
same,NF-kB SEAP reporter activity,RAW-Dual [1]; [5],0.556
same,NF-kB SEAP reporter activity,RAW-Dual [1]; [6],1.76
NC(=O)c1ccccn1,NF-kB SEAP reporter activity,RAW-Dual [2]; [8],1.08
C=C1CC23CCC4C(C)(C(=O)O)CCCC4(C)C2CCC1C3 (centres undefined),NF-kB SEAP reporter activity,RAW-Dual [2]; [7],0.739
same,NF-kB SEAP reporter activity,RAW-Dual [2]; [8],0.753
C=C1CC23CCC4C(C)(C(=O)O)CCCC4(C)C2CCC1C3 (centres undefined) (library stock concentration (final ~1000-fold dilution): 10 mM),NF-kB SEAP reporter activity,RAW-Dual [1]; agonist: LPS (TLR4) 0.1 ug/mL,0.821
same,NF-kB SEAP reporter activity,RAW-Dual [1]; [4],0.749
same,NF-kB SEAP reporter activity,RAW-Dual [1]; [5],0.65
same,NF-kB SEAP reporter activity,RAW-Dual [1]; [6],0.646
COc1ccc(CCCOC(Cn2ccnc2)c2ccc(OC)cc2)cc1.Cl (centres undefined),NF-kB SEAP reporter activity,RAW-Dual [2]; [7],0.901
same,NF-kB SEAP reporter activity,RAW-Dual [2]; [8],1.28
COc1ccc(CCCOC(Cn2ccnc2)c2ccc(OC)cc2)cc1.Cl (centres undefined) (library stock concentration (final ~1000-fold dilution): 10 mM),NF-kB SEAP reporter activity,RAW-Dual [1]; agonist: LPS (TLR4) 0.1 ug/mL,0.82
same,NF-kB SEAP reporter activity,RAW-Dual [1]; [4],0.588
same,NF-kB SEAP reporter activity,RAW-Dual [1]; [5],0.572
same,NF-kB SEAP reporter activity,RAW-Dual [1]; [6],0.84
Cl.Cn1cc(C(=O)Nc2ccc3c(c2)OCCO3)c2ccccc2c1=O,NF-kB SEAP reporter activity,RAW-Dual [2]; [7],1.2
same,NF-kB SEAP reporter activity,RAW-Dual [2]; [8],1.41
Cl.Cn1cc(C(=O)Nc2ccc3c(c2)OCCO3)c2ccccc2c1=O (library stock concentration (final ~1000-fold dilution): 10 mM),NF-kB SEAP reporter activity,RAW-Dual [1]; agonist: LPS (TLR4) 0.1 ug/mL,2.21
same,NF-kB SEAP reporter activity,RAW-Dual [1]; [4],1.48
same,NF-kB SEAP reporter activity,RAW-Dual [1]; [5],1.09
same,NF-kB SEAP reporter activity,RAW-Dual [1]; [6],1.29
CC(C)(C)CC1NC(C(=O)NC2CCC(O)CC2)C(c2cccc(Cl)c2F)C12C(=O)Nc1cc(Cl)ccc12 (centres undefined),NF-kB SEAP reporter activity,RAW-Dual [2]; [10],1.55
same,NF-kB SEAP reporter activity,RAW-Dual [2]; [9],2.25
CC(C)(C)CC1NC(C(=O)NC2CCC(O)CC2)C(c2cccc(Cl)c2F)C12C(=O)Nc1cc(Cl)ccc12 (centres undefined) (library stock concentration (final ~1000-fold dilution): 10 mM),NF-kB SEAP reporter activity,RAW-Dual [3]; agonist: LPS (TLR4) 0.1 ug/mL,3.05
same,NF-kB SEAP reporter activity,RAW-Dual [3]; [4],2.82
same,NF-kB SEAP reporter activity,RAW-Dual [3]; [5],0.884
same,NF-kB SEAP reporter activity,RAW-Dual [3]; [6],1.21
COc1cc(C(=O)O)ccc1NC(=O)C1NC(CC(C)(C)C)C(C#N)(c2ccc(Cl)cc2F)C1c1cccc(Cl)c1F (centres undefined),NF-kB SEAP reporter activity,RAW-Dual [2]; [7],0.74
same,NF-kB SEAP reporter activity,RAW-Dual [2]; [8],0.697
COc1cc(C(=O)O)ccc1NC(=O)C1NC(CC(C)(C)C)C(C#N)(c2ccc(Cl)cc2F)C1c1cccc(Cl)c1F (centres undefined) (library stock concentration (final ~1000-fold dilution): 10 mM),NF-kB SEAP reporter activity,RAW-Dual [1]; agonist: LPS (TLR4) 0.1 ug/mL,0.272
same,NF-kB SEAP reporter activity,RAW-Dual [1]; [4],0.436
same,NF-kB SEAP reporter activity,RAW-Dual [1]; [5],0.145
same,NF-kB SEAP reporter activity,RAW-Dual [1]; [6],0.285
CC(=O)OC1(C(C)=O)CCC2C3C=C(Cl)C4=CC(=O)C5CC5C4(C)C3CCC21C (centres undefined) (library stock concentration (final ~1000-fold dilution): 10 mM),NF-kB SEAP reporter activity,RAW-Dual [1]; agonist: LPS (TLR4) 0.1 ug/mL,1.2
same,NF-kB SEAP reporter activity,RAW-Dual [1]; [4],1.01
same,NF-kB SEAP reporter activity,RAW-Dual [1]; [5],0.777
same,NF-kB SEAP reporter activity,RAW-Dual [1]; [6],1.08
CC(=O)OC1(C(C)=O)CCC2C3C=C(Cl)C4=CC(=O)C5CC5C4(C)C3CCC21C (centres undefined),NF-kB SEAP reporter activity,RAW-Dual [2]; [7],1.26
same,NF-kB SEAP reporter activity,RAW-Dual [2]; [8],1.21
C[C@H]1[C@@H](O)O[C@@H]2OC3(C)CC[C@H]4[C@H](C)CC[C@@H]1[C@@]24OO3 (library stock concentration (final ~1000-fold dilution): 10 mM),NF-kB SEAP reporter activity,RAW-Dual [1]; agonist: LPS (TLR4) 0.1 ug/mL,3.41
same,NF-kB SEAP reporter activity,RAW-Dual [1]; [4],1.13
same,NF-kB SEAP reporter activity,RAW-Dual [1]; [5],1.1
same,NF-kB SEAP reporter activity,RAW-Dual [1]; [6],0.848
CC1CCC2C(C)C(OC(=O)CCC(=O)O)OC3OC4(C)CCC1C32OO4 (centres undefined) (library stock concentration (final ~1000-fold dilution): 10 mM),NF-kB SEAP reporter activity,RAW-Dual [1]; agonist: LPS (TLR4) 0.1 ug/mL,5.12
same,NF-kB SEAP reporter activity,RAW-Dual [1]; [4],1.67
same,NF-kB SEAP reporter activity,RAW-Dual [1]; [5],1.02
same,NF-kB SEAP reporter activity,RAW-Dual [1]; [6],1.44
C[C@H]1[C@@H](O)O[C@@H]2OC3(C)CC[C@H]4[C@H](C)CC[C@@H]1[C@@]24OO3,NF-kB SEAP reporter activity,RAW-Dual [2]; [7],1.32
same,NF-kB SEAP reporter activity,RAW-Dual [2]; [8],1.97
CC1CCC2C(C)C(OC(=O)CCC(=O)O)OC3OC4(C)CCC1C32OO4 (centres undefined),NF-kB SEAP reporter activity,RAW-Dual [2]; [7],1.84
same,NF-kB SEAP reporter activity,RAW-Dual [2]; [8],2.5
Nc1nonc1/C(=N\O)Nc1ccc(F)c(Cl)c1,NF-kB SEAP reporter activity,RAW-Dual [2]; [7],0.904
same,NF-kB SEAP reporter activity,RAW-Dual [2]; [8],0.933
Nc1nonc1/C(=N\O)Nc1ccc(F)c(Cl)c1 (library stock concentration (final ~1000-fold dilution): 10 mM),NF-kB SEAP reporter activity,RAW-Dual [1]; agonist: LPS (TLR4) 0.1 ug/mL,1.01
same,NF-kB SEAP reporter activity,RAW-Dual [1]; [4],0.882
same,NF-kB SEAP reporter activity,RAW-Dual [1]; [5],0.938
same,NF-kB SEAP reporter activity,RAW-Dual [1]; [6],0.585
COc1ccc2cc1Oc1ccc(cc1)CC1c3c(cc4c(c3Oc3cc5c(cc3OC)CCN(C)C5C2)OCO4)CCN1C (centres undefined),NF-kB SEAP reporter activity,RAW-Dual [2]; [10],1.58
same,NF-kB SEAP reporter activity,RAW-Dual [2]; [9],2.32
COc1ccc2cc1Oc1ccc(cc1)CC1c3c(cc4c(c3Oc3cc5c(cc3OC)CCN(C)C5C2)OCO4)CCN1C (centres undefined) (library stock concentration (final ~1000-fold dilution): 10 mM),NF-kB SEAP reporter activity,RAW-Dual [3]; agonist: LPS (TLR4) 0.1 ug/mL,1.44
same,NF-kB SEAP reporter activity,RAW-Dual [3]; [4],0.251
same,NF-kB SEAP reporter activity,RAW-Dual [3]; [5],1.42
same,NF-kB SEAP reporter activity,RAW-Dual [3]; [6],1.01
